This passage reports PBM binding z-score results from the supplement of paper PMC6555819.

In the assay the test system is RARa:RXR (NR concentration 270 nM, RXRa partner concentration 90 nM). In words: PBM binding z-score (relative to random genomic background probes); higher = stronger binding; sequences stand for … in GC…GCGATTGACAGCGTAGAATGAAGG
In short, it runs like this: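 Binding buffer was PBS pH 7.4 with 2% milk, 0.02% Triton X-100, 1 mM DTT, 0.2 mg/mL BSA and 0.4 mg/ml salmon testes DNA. In it, ligand-free nuclear receptor dimers were incubated 1 h on custom Agilent 4×180K protein-binding microarrays carrying double-stranded probes. Antibodies against each partner (one per run) detected binding, and z-scores were calculated against random background probes after regression normalization of scanned fluorescence.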
In turn, GCGACTGGGCCATCAGCAGGTTACCATAACTTAA came in with a PBM binding z-score of -0.295.
For the sequence CCGACTGGGGCCGAAAGGTTACCATACCATCCGG, the PBM binding z-score was found to be 1.78.
The sequence GCTCGGAGGACAACGTCAGAGCTTTGTCCGTAGA showed a PBM binding z-score of -1.29.
TCATATTGGTAAAGGTGAAAGTCGAACGATATGA registered a PBM binding z-score of 1.25.
TGAATGAGGTTCAAGATCAGGGAACGTGGCGTCG came in with a PBM binding z-score of 0.775.
For the sequence TAGCCTAGGTCATTCAGGGGCCAGGATAGAAAGC, the PBM binding z-score turned out to be 3.5.
As for AGTCAAAGTTCATCTAGGTAATGTAAGATATGCT, the figure is 3.72; as for CGAACTAGGTCACTGACAGGACAGTGAATAGTAA, 1.94.
Take GATACAGGGTCAGCTAGAGGCTAGAGTATGGAAA: the PBM binding z-score turned out to be 3.58.
TCTAGCAGGCCAGAGGGTAACTCAAGAGGTACGG came in with a PBM binding z-score of -0.0159.
Sequence ATCTCTAGGTAGAGTTCAGTGAAAGATCGATAGA showed a PBM binding z-score of 1.22.
Turning to TGAATGAGGTTAAAGTTCAGGGAACGTGGCGTCG, the PBM binding z-score turned out to be 6.19.
The sequence TCTATTAGATGATTAGGGCAACCGAAACAGCGGA showed a PBM binding z-score of 0.416.
As for ATATGTAGGTTAAGGGTCATTCTGGTTGGTTCGC, the figure is 5.63.
CGTCCAAGGTCAAAGTTCAGTGAAGAGATGACGG: the PBM binding z-score came out at 8.01.
As for GTTCGGAGGACAAGGTCAGAGCTTTGTCCGTAGA, the figure is 2.17; as for TCGAGTAGGGTACCAATGGGGCATTCAGCTTTCT, -0.262; as for CGAACTAGGTCAAGAACAGTGAATCTCCGCACGC, 1.69.
With TCTTGTAGAGCAAAGGTTAAGAAAGCCGAAGCCT, the PBM binding z-score is 2.16.
CCGACTGGGCCAAAAAGGTCATTGATGCCGATAA: the PBM binding z-score was found to be 4.92.
Turning to AAAATGAGGTTACCAAAGATCAGGGAAACGCTTG, the PBM binding z-score was 2.47.
TCATATAGGTAAACAGGGGAAAGTCCGTAAGTTA yielded a PBM binding z-score of 1.21.
